NALP3 yeast inh: NALP3 inflammasome inhibitors in reconstituted yeast, primary screen, luminescence, uHTS | Yeast reconstituted NLRP3/ASC/caspase-1, beta-gal luminescence, 24 h | inhibition, % at 10 µM | actives 0.39% (n = 330,000) | AID 2825, 2010;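 active = inhibition of 50% or more; inactive = inhibition below 50%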;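 also: plate controls were induced DMSO wells for no effect and uninduced yeast grown without galactose for full effect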
tim10-1 inh: growth inhibitors of tim10-1 mutant yeast, primary screen, luminescence, uHTS; S. cerevisiae tim10-1 ts strain growth, BacTiter-Glo, 24 h; inhibition, % at 20 µM; actives 2.2% (n = 330,000); AID 463190, 2010;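 active = inhibition of at least 40%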;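 also: mutant grown at 25 °C; 0% = DMSO wells with yeast and 100% = wells holding no yeast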
PfHsp90 yeast 2: growth inhibition of PfHsp90-expressing yeast, primary screen, antimalarial PfHsp90 inhibitor project, S. cerevisiae, BacTiter-Glo luminescence, single point, set 2; BacTiter-Glo ATP, 48 h; yeast lacking PDR1 and PDR3 efflux regulators; inhibition, % at 9.4 µM; actives 0.32% (n = 310,000); AID 504621, 2011;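 active = every replicate shows inhibition above about 80%, whatever the replicate mean, limit read from the data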;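 also: 0% = DMSO neutral controls and 100% = 20 µM radicicol positive controls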
tim23-1 inh: growth inhibitors of tim23-1 mutant yeast, primary screen, luminescence, uHTS; S. cerevisiae tim23-1 growth, BacTiter-Glo luminescence, 24 h; inhibition, % at 20 µM; actives 1.3% (n = 330,000); AID 463212, 2010;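 active = growth inhibition of the mutant yeast at or above 50%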;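 also: temperature-sensitive mutant grown at 25 °C; plate controls were DMSO-treated mutant yeast for no effect and medium wells lacking yeast for full effect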
TIM10 inh: growth inhibitors of isogenic TIM10 control yeast, primary screen, counter-screen for tim10-1 yeast inhibitor project, luminescence, uHTS | S. cerevisiae TIM10 strain growth, BacTiter-Glo luminescence, 24 h | inhibition, % at 10 µM | actives 1.4% (n = 330,000) | AID 463195, 2010;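 active = inhibition of 40% or more at the single tested concentration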;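 also: wild-type TIM10 isogenic control strain grown at permissive 25 °C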
tim10-1 confirm: growth inhibitors of tim10-1 mutant yeast, confirmation, single concentration, luminescence, S. cerevisiae | actives 56% (n = 7,400) | shares compounds with tim10-1 inh | S. cerevisiae tim10-1 ts strain growth, BacTiter-Glo, 24 h | AID 463213, 2010 | inhibition, % at 20 µM;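 active = inhibition of yeast growth at or above a set limit in either of two repeat tests at 20 µM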;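 also: tim10-1 mutant grown at permissive 25 °C to find synthetic lethal compounds; 0% = DMSO yeast wells and 100% = medium wells without yeast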
An asterisk follows results filed as active; · = not tested or not shown. A selection: hits, their analogues and other compounds. The true share with any hit is near 3.7%.

SMILES | NALP3 yeast inh | tim10-1 inh | PfHsp90 yeast 2 | tim23-1 inh | TIM10 inh | tim10-1 confirm
O=C1CC(N2CCCN(C3CC(=O)N(c4ccc(F)cc4)C3=O)CC2)C(=O)N1c1ccc(F)cc1 (stereo not given) | 26 | 47* | 8 | 36 | 22 | 42*
CC12CCC(C(=O)N3CCN(C(c4ccccc4)c4ccccc4)CC3)(OC1=O)C2(C)C (stereo not given) | 9 | 41* | 27 | 34 | 28 | 15
O=C1c2ccccc2CC1Sc1nnc(-c2ccncc2)o1 (stereo not given) | 1 | 18 | · | 16 | -10 | ·
O=C(Nc1ccc2c(c1)OCO2)c1ccc(Br)s1 | 33 | -32 | 0 | -14 | 2 | ·
O=C(C1CC1)N1CCc2cc(S(=O)(=O)NCC3COc4ccccc4O3)ccc21 (stereo not given) | -3 | 46* | -14 | 27 | 32 | 26
C#CCOCCOCCOCCNc1nc(N2CCN(C(=O)CCCCCCCCCCNC(=O)[C@@H](CCC(=O)O)n3cc(CCCCCN)nn3)CC2)nc(N2CCN(C(=O)CCCCCCCCCCNC(=O)[C@H](CCCCN)n3cc(C[C@@H](C)CC)nn3)CC2)n1 | 18 | 40 | -26 | 47 | 17 | ·
CSc1cccc(NC(=O)C2CCCN(c3ncnc4c3nc3n4CCCCC3)C2)c1 (stereo not given) | 16 | 48* | 3 | 38 | 9 | 4
COc1cc(OC)cc(C(=O)NCCOC23CC4CC(CC(C4)C2)C3)c1 | -2 | 45* | 4 | 24 | 4 | 30
Cc1ccc(-n2nc(C)c(C(=O)Nc3cccc(C(=O)NC4CC4)c3)n2)c(C)c1 | 16 | 44* | -7 | 28 | 15 | 18
CC(=O)CCc1ccc(OC(=O)c2cccnc2)cc1 | 12 | 10 | -1 | 6 | -5 | ·
Cc1nc(-c2ccc(S(=O)(=O)Nc3ccccc3C)cc2)co1 | -8 | 28 | -42 | 36 | 13 | ·
CCOc1ccc(Nc2cc(C)c3ccccc3n2)cc1 | 27 | 27 | -15 | 20 | 9 | ·
COc1ccc(N2CCN(C(=O)c3ccc(NC(=O)C4=CSCCO4)cc3)CC2)cc1 | 2 | 43* | 19 | 34 | 20 | 29*
CCn1c2ccccc2c2nnc(SCc3ccccc3)nc21 | 18 | 44* | -14 | 36 | 9 | 27
CCOc1cccc2sc(N(CCN(CC)CC)C(=O)c3ccc(S(=O)(=O)N4CCCCC4)cc3)nc12 | 9 | 48* | 15 | 2 | -11 | 22
CCn1c(=O)c(C(=O)Nn2c(C)nc3ccccc3c2=O)c(O)c2ccccc21 | 22 | 43* | · | 31 | -20 | -2
C=CCNC(=O)/C(C#N)=C/c1ccccc1OCc1ccc(C(=O)OC)cc1 | 14 | 45* | 15 | 45 | 31 | 27
CC1CCC2C(=O)N(c3cc(Cl)ccc3OC(=O)c3ccco3)C(=O)C2C1 (stereo not given) | 3 | 41* | -5 | 41 | 15 | 34*
CC(=O)Nc1ccc(Nc2cc(C)nc3c(-c4ccccc4)c(C)nn23)cc1 | 17 | 22 | 3 | 36 | 26 | ·
CCOC(=O)C1CCN(S(=O)(=O)c2cccc(-c3cn4ccccc4n3)c2)CC1 | 11 | 15 | -6 | 21 | 27 | ·
Cc1cc(SCC(=O)N/N=C/c2ccc(C(=O)O)cc2)nc2ccccc12 | 9 | 11 | -10 | 13 | -14 | ·
O=C1CC(Sc2nnc(-c3ccccc3)o2)C(=O)N1c1ccccc1 (stereo not given) | 24 | 51* | 26 | 38 | 36 | 51*
CCn1c(SCC(=O)Nc2nc3ccccc3s2)nc2c(c1=O)SC(C)C2 (stereo not given) | 14 | 15 | · | 28 | -15 | ·
C=C1CCN([C@H](C(=O)OCc2cccc(C)c2)C(C)C)S(=O)(=O)c2ccccc21 | -3 | 44* | 9 | 19 | 8 | 8
CC(=O)N1CCN(c2cc(N3CCc4ccccc4C3)c(F)cc2[N+](=O)[O-])CC1 | 15 | 52* | · | 43 | 25 | 32*
Clc1ccc(Cl)c(OCCCCN2CCCCC2)c1 | 34 | -55 | -4 | 0 | -55 | ·
COC(=O)c1c(NC(=O)CN2CCN(c3ccccc3)CC2)c2c(C)cccc2n1C | 21 | 25 | -1 | 29 | 5 | ·

Assay outcomes from PubChem.
